“And” between values parts separate entries of the source, which are not always exact repeats. Identical values can stand only once. Out of some 5,500 compounds screened, about 2,000 (36%) were called active. Roughly 18% stayed inconclusive and do not appear here. Rule as the data show it: active = normalized growth mostly below about 0.91 (no sharp cut-off); inconclusive = no clear call, values can overlap the other calls; inactive = mostly above about 0.92. This is one part of the list.
Assay: chemical genetic growth profiling, strain panel (AID 1159580);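 also: tested at 20 µM; growth read once vehicle control cultures reached saturation at 30 °C; 1 = growth at the plate median or of vehicle wells; lower values mean less growth of the strain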
Conditions: S. cerevisiae deletion strains, growth OD

Measured: normalized growth

CC1=C(C(=O)O)N2C(=O)[C@@H](NC(=O)[C@H](N)C3=CCC=CC3)C2SC1 (some centres not stated)
inactive: locus YAL013W, strain DEP1, stronger effect = lower value 1 | locus YAL021C, strain ccr4, stronger effect = lower value 1.01 | locus YAL026C, strain drs2, stronger effect = lower value 1.03 | locus YAL030W, strain snc1, stronger effect = lower value 1.03 | locus YBL061C, strain skt5, stronger effect = lower value 1.03 | locus YBR009C, strain hhf1, stronger effect = lower value 1.02 | locus YBR021W, strain FUR4, stronger effect = lower value 1.02 | locus YBR023C, strain chs3, stronger effect = lower value 1.02 | locus YBR171W, strain sec66, stronger effect = lower value 1.04 | locus YBR229C, strain ROT2, stronger effect = lower value 0.953 | locus YBR231C, strain swc5, stronger effect = lower value 1.04 | locus YBR279W, strain paf1, stronger effect = lower value 1.01 | locus YCL011C, strain gbp2, stronger effect = lower value 1.03 | locus YCL016C, strain dcc1, stronger effect = lower value 1.02 | locus YCL029C, strain bik1, stronger effect = lower value 0.998 | locus YCL061C, strain MRC1, stronger effect = lower value 1.02 | locus YCL069W, strain vba3, stronger effect = lower value 1.02 | locus YCR088W, strain abp1, stronger effect = lower value 1.02 | locus YDL005C, strain med2, stronger effect = lower value 1.03 | locus YDL035C, strain GPR1, stronger effect = lower value 0.965 | locus YDL040C, strain nat1, stronger effect = lower value 1.02 | locus YDL074C, strain BRE1, stronger effect = lower value 0.987 | locus YDL101C, strain DUN1, stronger effect = lower value 0.98 | locus YDL185W, strain tfp1, stronger effect = lower value 0.977 | locus YDL192W, strain arf1, stronger effect = lower value 0.989 | locus YDR001C, strain nth1, stronger effect = lower value 1.01 | locus YDR069C, strain doa4, stronger effect = lower value 1.02 | locus YDR101C, strain arx1, stronger effect = lower value 0.988 | locus YDR137W, strain rgp1, stronger effect = lower value 1.03 | locus YDR159W, strain sac3, stronger effect = lower value 1.04 | locus YDR162C, strain NBP2, stronger effect = lower value 0.951 | locus YDR195W, strain ref2 0.992 | locus YDR297W, strain sur2, stronger effect = lower value 1.02 | locus YDR318W, strain mcm21, stronger effect = lower value 1 | locus YDR334W, strain swr1, stronger effect = lower value 1.01 | locus YDR335W, strain msn5, stronger effect = lower value 1.02 | locus YDR388W, stronger effect = lower value 0.99 | locus YDR392W, strain spt3, stronger effect = lower value 1.03 | locus YDR502C, strain sam2, stronger effect = lower value 1.02 | locus YEL003W, strain gim4, stronger effect = lower value 1.02 | locus YEL037C, strain rad23, stronger effect = lower value 1.02 | locus YEL061C, strain CIN8 (second series), stronger effect = lower value 1.02 | locus YEL061C, strain CIN8, stronger effect = lower value 0.995 | locus YER015W, strain faa2, stronger effect = lower value 1 | locus YER016W, strain bim1, stronger effect = lower value 1.02 | locus YER110C, stronger effect = lower value 0.981 | locus YER111C, strain swi4, stronger effect = lower value 1.03 | locus YER155C, strain BEM2 (second series), stronger effect = lower value 1.03 | locus YER155C, strain BEM2, stronger effect = lower value 0.998 | locus YER167W, strain BCK2, stronger effect = lower value 0.989 | locus YFR010W, strain ubp6, stronger effect = lower value 1.03 | locus YGL078C, strain dbp3, stronger effect = lower value 0.993 | locus YGL086W, strain mad1, stronger effect = lower value 0.933 | locus YGL167C, strain pmr1, stronger effect = lower value 1.04 | locus YGL173C, strain kem1, stronger effect = lower value 1.03 | locus YGL227W, strain vid30, stronger effect = lower value 1.02 | locus YGL240W, strain doc1, stronger effect = lower value 1.03 | locus YGL248W, strain PDE1, stronger effect = lower value 1.01 | locus YGL253W, strain hxk2, stronger effect = lower value 1.03 | locus YGR135W, strain pre9, stronger effect = lower value 1.03 | locus YGR252W, strain gcn5, stronger effect = lower value 1.05 | locus YHR013C, strain ard1, stronger effect = lower value 1.05 | locus YHR027C, strain rpn1, stronger effect = lower value 1.02 | locus YHR030C, strain SLT2, stronger effect = lower value 0.994 and 0.964 | locus YHR079C, strain IRE1 (second series), stronger effect = lower value 1 | locus YHR079C, strain IRE1, stronger effect = lower value 0.956 | locus YHR094C, strain hxt1, stronger effect = lower value 0.983 | locus YHR129C, strain ARP1, stronger effect = lower value 0.988 | locus YHR142W, strain chs7, stronger effect = lower value 1.04 | locus YHR200W, strain rpn10, stronger effect = lower value 0.986 | locus YIL066C, strain RNR3, stronger effect = lower value 0.971 | locus YIL073C, strain SPO22, stronger effect = lower value 1.01 | locus YIL125W, strain kgd1, stronger effect = lower value 0.99 | locus YIR030C, strain dcg1, stronger effect = lower value 0.993 | locus YJL092W, strain hpr5, stronger effect = lower value 1.02 | locus YJL095W, strain BCK1 (second series), stronger effect = lower value 1.02 | locus YJL095W, strain BCK1, stronger effect = lower value 1.02 and 0.989 | locus YJL115W, strain asf1, stronger effect = lower value 1.03 | locus YJL129C, strain trk1, stronger effect = lower value 1.03 | locus YJL134W, strain LCB3, stronger effect = lower value 0.985 | locus YJL154C, strain vps35, stronger effect = lower value 1.01 | locus YJL164C, strain tpk1, stronger effect = lower value 1.02 | locus YJL166W, strain qcr8, stronger effect = lower value 1.02 | locus YJL168C, strain set2, stronger effect = lower value 0.994 | locus YJL187C, strain SWE1 (second series), stronger effect = lower value 0.996 | locus YJL187C, strain SWE1, stronger effect = lower value 1.03 | locus YJR043C, strain POL32, stronger effect = lower value 0.961
